Screening results deposited in PubChem BioAssay by Sanford-Burnham Center for Chemical Genomics.
TWEAK Fn14 block: inhibitors of TWEAK-Fn14 interaction signaling | inhibition, % at 10 µM | actives 2% (n = 360,000) | TWEAK-stimulated Fn14 reporter cells, luciferase luminescence, 8 h | AID 1159606; in the data active means inhibition above about 50%
TROY NFkB inh: inhibitors of TROY-dependent NF-kB signaling; Q293 LMP1-TROYcd NF-kB luciferase reporter, 4 h; inhibition, % at 10 µM; actives 0.98% (n = 360,000);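 active means compounds whose plate-normalised and pattern-corrected inhibition of the luciferase reporter signal at the single screening dose is 50% or more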
CF NFkB inh: blocks PAF-induced NF-kB reporter in cystic fibrosis cells; KKLEB NF-kB-GFP reporter, GFP fluorescence overnight; inhibition, % at 5 µM; actives 0.86% (n = 360,000);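 active means at least 50% inhibition at 5 µM, scaled per plate between neutral and stimulator controls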;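 further: PAF is a Pseudomonas aeruginosa culture filtrate used as stimulus; plate controls were PAF-stimulated DMSO wells for no effect and unstimulated DMSO wells for full effect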
KKLEB tox: reduces viability of KKLEB cystic fibrosis airway cells | AID 602141 | KKLEB CF airway cells viability, ATPlite luminescence, overnight; stronger effect = lower value; cells stimulated with P. aeruginosa culture filtrate | activity change (cytotoxicity), % at 5 µM | actives 0.36% (n = 360,000);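 active means corrected activity change at or below -50% at 5 µM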
Peg3 promoter: inhibitors of Peg3 promoter; inhibition, % at 20 µM; HeLa PEG-Prom luciferase reporter, luminescence, overnight; actives 1.7% (n = 360,000); AID 588405;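 active means inhibition of at least 50% at 20 µM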
HIF-2a block: HIF-2a inhibition. 786-0 RCC cells HIF-2a reporter, luciferase luminescence, overnight. inhibition, % at 18.8 µM. actives 0.72% (n = 360,000);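 active means inhibition of the luminescence signal of 40% or more relative to plate controls, in a single-dose primary screen at 18.75 µM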
Mdm2-MdmX confirm: Mdm2/MdmX (human) interaction inhibition, confirmed; shares compounds with HIF-2a block; SaOS-2 split-luciferase Mdm2/MdmX complementation, luminescence; inhibition, % at 8 µM; actives 99% (n = 740); AID 504601;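 active means mean inhibition of the luminescence signal across two replicates at or above 26 percent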
HIF-2a conf: HIF-2a inhibition, single concentration confirmation. shares compounds with HIF-2a block. 786-0 RCC cells, HIF-2a luciferase reporter luminescence, overnight. inhibition, % at 18.8 µM. actives 56% (n = 1,800). AID 651580;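 active means mean inhibition across four replicates of at least 40 percent at the single tested concentration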
HIF-1a counter: counter-screen for HIF-2a inhibitors: HIF-1a inhibition in MiaPaCa-2 cells; AID 651589; MiaPaCa-2 HIF-1a luciferase reporter, desferoxamine, overnight; inhibition, % at 18.8 µM; actives 72% (n = 1,800); shares compounds with HIF-2a block;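 active means mean inhibition of the reporter signal across four replicates at the single tested dose of 50% or more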
An asterisk follows results filed as active; x = no result shown. The list is not random: actives were taken first. Their share in the collection is about 4%.

SMILES | TWEAK Fn14 block | TROY NFkB inh | CF NFkB inh | KKLEB tox | Peg3 promoter | HIF-2a block | HIF-2a conf | HIF-1a counter | others
COC(=O)c1cc(C)nc(Nc2nc(C(N)Cc3ccc(Cl)cc3)cs2)n1 (centres undefined) | -5 | -6 | 40 | -37 | -15 | 4 | x | x
O=C(NCCOc1ccc(F)cc1)C1CCC(=O)N(CCc2ccccn2)C1 (centres undefined) | 3 | 12 | -54 | 29 | -8 | 10 | x | x
O=C(Nc1cc2ccccc2oc1=O)c1ccccc1 | 90* | 66* | -28 | -8 | 54* | 40* | 68* | 63*
Cc1ccc(NC(=O)c2ccc(Cl)c(N3C(=O)C=CC3=O)c2)cc1 | -13 | -54 | 28 | -1 | 101* | 49* | 25 | -34
C=CCSC(=C(C#N)C#N)c1cc2c([nH]1)CCCC2 | 29 | -8 | 18 | -14 | 94* | 66* | 9 | 106*
Cc1cc(C)n(-c2nc(N(c3ccccc3)c3ccccc3)nc(-n3nc(C)cc3C)n2)n1 | 106* | 10 | 64* | -53* | 108* | -27 | x | x | Mdm2-MdmX confirm=103*
Oc1cc(OCc2ccccc2)ccc1-c1[nH]ncc1-c1ccccc1 | -22 | -24 | -5 | 4 | 18 | 57* | -12 | 13
C=CCn1c(Sc2ncc([N+](=O)[O-])s2)n[nH]c1=O | 0 | 1 | 14 | 17 | 102* | 93* | x | x | Mdm2-MdmX confirm=103*
CNC(=O)c1nnsc1S(=O)(=O)c1ccc(Cl)cc1 | 59* | 69* | 90* | -92* | 106* | 65* | 74* | 50* | Mdm2-MdmX confirm=104*
Cc1sc2ncnc(N3CCC(C(=O)Nc4nnc(CC(C)C)s4)CC3)c2c1C | -22 | 26 | 21 | -2 | -4 | -6 | x | x
CC1CCN(C(=O)CCNS(=O)(=O)c2ccc(Br)cc2)CC1 | 5 | 6 | -46 | 30 | 8 | 11 | x | x
CC(=O)Nc1cnc(/C=C\CCCO)cn1 | -12 | 1 | -3 | 5 | -13 | -17 | x | x
COc1cc(/C=C/c2cc(C(F)(F)F)[nH]c(=O)n2)cc(OC)c1OC | 47 | 19 | -2 | 24 | 25 | 40* | 26 | -3
COc1cccc(N(C(=O)CCl)C(C(=O)NCCc2ccccc2)c2cccs2)c1 (centres undefined) | 59* | -13 | 94* | -90* | 109* | 93* | 98* | 107*
COc1cc(OC)c2c(-c3cccc(-c4ccc(OC)c(F)c4)c3)cc(=O)oc2c1 | -26 | 4 | 46 | -12 | -38 | -32 | x | x
c1csc(CNc2ncnc3ccc(-c4ccc5c(c4)OCO5)cc23)c1 | -24 | 15 | 27 | -24 | 30 | 29 | x | x
CC1(C)CC2(C)CC(=O)C1C(C(=O)O)C2C(=O)O (centres undefined) | 4 | -5 | 7 | 4 | -14 | 13 | x | x
COc1ccc(NS(=O)(=O)c2cccc(C(=O)N/N=C/c3c(F)c(F)c(F)c(F)c3F)c2)cc1 | -7 | 18 | 8 | -30 | 95* | 51* | 36 | 80*
O=C(O)/C=C/c1ccc(S(=O)(=O)N2CCN(CCN3C(=O)C4C5C=CC(C5)C4C3=O)CC2)cc1 (centres undefined) | 1 | -1 | -13 | 5 | -2 | 7 | x | x
Cc1cc(C)c(NC(=O)CNC(=O)CN(C)Cc2ccc(Br)s2)c(C)c1 | -27 | -15 | 5 | 10 | 6 | -2 | x | x
Cc1cccc(OCc2n(CC(=O)OC3CC(C)CCC3C(C)C)c3ccccc3[n+]2C)c1 (centres undefined) | 75* | 64* | 69* | -57* | 103* | 96* | 27 | 106* | Mdm2-MdmX confirm=102*
Cc1cc(C)cc(C(=O)NC(=S)Nc2ccc(-c3cc4ccccc4oc3=O)cc2)c1 | 44 | 57* | 57* | -57* | 19 | 82* | 76* | 0
CCC(=O)N1CCN(c2ccc(NC(=O)c3ccc([N+](=O)[O-])o3)cc2)CC1 | -1 | -15 | 56* | -21 | 106* | 61* | 31 | 74*
COc1ccc2ccc(OCC(=O)NCC3CCCO3)cc2c1 (centres undefined) | 7 | -17 | 2 | 6 | -12 | -8 | x | x
Cc1c(CCC(=O)O)c(=O)oc2cc(OCc3ccccc3Br)ccc12 | 24 | 33 | 36 | -13 | 2 | 78* | 92* | 52*
SMILES | TWEAK Fn14 block | TROY NFkB inh | CF NFkB inh | KKLEB tox | Peg3 promoter | HIF-2a block | HIF-2a conf | HIF-1a counter | others
O=C(CN1C(=O)/C(=C/c2ccc(C(F)(F)F)cc2)Sc2ccccc21)NCCCN1CCOCC1 | -14 | -5 | 20 | -9 | 7 | -18 | x | x
COc1cccc(-c2coc3cc4oc(=O)c(CCC(=O)O)c(C)c4cc23)c1 | 3 | 18 | -40 | 1 | 21 | 40* | 57* | 51*
Cc1nn(-c2ccccc2)c(Cl)c1CN(C(=O)CCl)c1ccc(Cl)cc1 | -2 | 3 | 91* | -97* | 103* | 96* | 99* | 106*
CCOc1ccc(N(C(=O)/C=C/C(=O)Nc2cc(C)on2)C(C(=O)NC2CCCC2)c2ccccc2C)cc1 (centres undefined) | 49 | 25 | 15 | -17 | 42 | -3 | x | x
O=C(OCn1ncc(Cl)c(Cl)c1=O)c1ccc(C(F)(F)F)cc1 | 79* | 25 | 49 | -12 | 105* | 93* | 60* | 104* | Mdm2-MdmX confirm=103*
Cc1c([N+](=O)[O-])cnc(Sc2ccccc2)c1[N+](=O)[O-] | 84* | 63* | 52* | -29 | 44 | 50* | 48* | 84*
c1ccc(-c2ccccc2OCCCCN2CCCCCC2)cc1 | -21 | -8 | 10 | -3 | 31 | 18 | x | x
CN(C)Cc1c(O)ccc2c1O/C(=C\C=C\c1ccccc1)C2=O | 25 | 21 | 8 | 14 | 21 | 11 | x | x | Mdm2-MdmX confirm=11
CC1CCC(C(C)C)C(OC(=O)Cn2c(-c3ccc(F)cc3)[n+](C)c3ccccc32)C1 (centres undefined) | 45 | 31 | 50 | -54* | 62* | -6 | x | x | Mdm2-MdmX confirm=99*
Cc1ccc(Cn2ccc(NC(=O)c3nn(C)cc3[N+](=O)[O-])n2)cc1 | 20 | -8 | -14 | 15 | 48 | -70 | x | x
NC(=O)CC(NC(=O)c1ccccc1)c1ccc(NCCc2ccc(Cl)cc2)c([N+](=O)[O-])c1 (centres undefined) | -1 | 20 | 2 | -14 | 16 | 50* | -3 | 33
O=C(c1ccco1)N(CCCN1CCOCC1)c1nc(-c2ccc(Cl)cc2)cs1 | 0 | -4 | 5 | -17 | 24 | -9 | x | x
COc1cccc(CNCc2cc(OC)cc(OC)c2)c1 | -11 | 10 | 14 | -10 | 5 | 9 | x | x
